Results from PubChem BioAssay AID1159580 (chemical genetic matrix, 2015).
In all, about 5,500 compounds went through this assay and about 2,000 (36%) were called active. Inconclusive results (about 18%) are left out. Rule as the data show it: active = normalized growth mostly below about 0.91 (no sharp cut-off); inconclusive = no clear call, values can overlap the other calls; inactive = mostly above about 0.92. Some of the results follow.

Experiment: chemical genetic growth profiling, strain panel (AID 1159580);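 also: tested at 20 µM; growth read once vehicle control cultures reached saturation at 30 °C; 1 = growth at the plate median or of vehicle wells; lower values mean less growth of the strain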
Conditions: growth OD

Measured: normalized growth

Nc1ccc(S(=O)(=O)Nc2ccccn2)cc1
inactive: S. cerevisiae deletion strains, locus YKL009W, strain mrt4, active compounds read low 0.993 | S. cerevisiae deletion strains, locus YKL068W, active compounds read low 0.991 | S. cerevisiae deletion strains, locus YKL085W, strain MDH1 (second series), active compounds read low 0.982 | S. cerevisiae deletion strains, locus YKL085W, strain MDH1, active compounds read low 0.982 | S. cerevisiae deletion strains, locus YKL160W, strain elf1, active compounds read low 1.02 | S. cerevisiae deletion strains, locus YKL190W, strain CNB1, active compounds read low 1.01 | S. cerevisiae deletion strains, locus YKR001C, strain vps1, active compounds read low 0.995 | S. cerevisiae deletion strains, locus YKR026C, strain gcn3, active compounds read low 1.02 | S. cerevisiae deletion strains, locus YKR091W, strain srl3, active compounds read low 1.01 | S. cerevisiae deletion strains, locus YLL001W, strain dnm1, active compounds read low 1.03 | S. cerevisiae deletion strains, locus YLL026W, active compounds read low 1.02 | S. cerevisiae deletion strains, locus YLL041C, strain sdh2, active compounds read low 1.01 | S. cerevisiae deletion strains, locus YLR027C, strain aat2, active compounds read low 1.01 | S. cerevisiae deletion strains, locus YLR039C, strain RIC1, active compounds read low 1.03 | S. cerevisiae deletion strains, locus YLR058C, strain SHM2, active compounds read low 1.01 | S. cerevisiae deletion strains, locus YLR102C, strain apc9, active compounds read low 0.993 | S. cerevisiae deletion strains, locus YLR113W, strain HOG1, active compounds read low 0.976 | S. cerevisiae deletion strains, locus YLR221C, strain rsa3, active compounds read low 0.993 | S. cerevisiae deletion strains, locus YLR258W, strain gsy2, active compounds read low 1 | S. cerevisiae deletion strains, locus YLR262C, strain YPT6 (second series), active compounds read low 1.03 | S. cerevisiae deletion strains, locus YLR262C, strain YPT6, active compounds read low 1.04 | S. cerevisiae deletion strains, locus YLR268W, strain sec22, active compounds read low 0.944 | S. cerevisiae deletion strains, locus YLR320W, strain mms22, active compounds read low 0.985 | S. cerevisiae deletion strains, locus YLR330W, strain CHS5, active compounds read low 1 | S. cerevisiae deletion strains, locus YLR342W, strain FKS1 (second series), active compounds read low 0.985 | S. cerevisiae deletion strains, locus YLR342W, strain FKS1, active compounds read low 1.01 | S. cerevisiae deletion strains, locus YLR357W, strain rsc2, active compounds read low 0.996 | S. cerevisiae deletion strains, locus YLR370C, strain arc18, active compounds read low 1.01 | S. cerevisiae deletion strains, locus YLR371W, strain rom2, active compounds read low 0.99 | S. cerevisiae deletion strains, locus YLR384C, strain iki3, active compounds read low 1.01 | S. cerevisiae deletion strains, locus YLR418C, strain cdc73, active compounds read low 0.985 | S. cerevisiae deletion strains, locus YML016C, strain PPZ1, active compounds read low 1.01 | S. cerevisiae deletion strains, locus YML032C, strain rad52, active compounds read low 0.97 | S. cerevisiae deletion strains, locus YML120C, strain ndi1, active compounds read low 1.01 | S. cerevisiae deletion strains, locus YML124C, strain tub3, active compounds read low 1 | S. cerevisiae deletion strains, locus YMR058W, strain fet3, active compounds read low 1.03 | S. cerevisiae deletion strains, locus YMR078C, strain ctf18, active compounds read low 0.989 | S. cerevisiae deletion strains, locus YMR125W, strain sto1, active compounds read low 1.01 | S. cerevisiae deletion strains, locus YMR129W, active compounds read low 1.01 | S. cerevisiae deletion strains, locus YMR205C, strain PFK2, active compounds read low 1.01 | S. cerevisiae deletion strains, locus YMR223W, strain ubp8, active compounds read low 1.01 | S. cerevisiae deletion strains, locus YMR231W, strain pep5, active compounds read low 1.01 | S. cerevisiae deletion strains, locus YMR263W, strain SAP30, active compounds read low 1.01 | S. cerevisiae deletion strains, locus YMR307W, strain GAS1, active compounds read low 1.02 | S. cerevisiae deletion strains, locus YNL067W, strain RPL9B, active compounds read low 1.01 | S. cerevisiae deletion strains, locus YNL071W, strain lat1, active compounds read low 0.998 | S. cerevisiae deletion strains, locus YNL128W, strain TEP1, active compounds read low 1.01 | S. cerevisiae deletion strains, locus YNL153C, strain GIM3, active compounds read low 1.01 | S. cerevisiae deletion strains, locus YNL183C, strain NPR1, active compounds read low 0.945 | S. cerevisiae deletion strains, locus YNL209W, strain ssb2, active compounds read low 1.01 | S. cerevisiae deletion strains, locus YNL233W, strain BNI4, active compounds read low 1 | S. cerevisiae deletion strains, locus YNL248C, strain rpa49, active compounds read low 0.985 | S. cerevisiae deletion strains, locus YNL250W, strain rad50, active compounds read low 0.988 | S. cerevisiae deletion strains, locus YNL271C, strain bni1, active compounds read low 0.998 | S. cerevisiae deletion strains, locus YNL298W, strain CLA4, active compounds read low 0.988 | S. cerevisiae deletion strains, locus YNL307C, strain MCK1, active compounds read low 0.997 | S. cerevisiae deletion strains, locus YNL322C, strain KRE1 (second series), active compounds read low 1.01 | S. cerevisiae deletion strains, locus YNL322C, strain KRE1, active compounds read low 1 | S. cerevisiae deletion strains, locus YNR049C, strain mso1, active compounds read low 1.02 | S. cerevisiae deletion strains, locus YNR052C, strain pop2, active compounds read low 0.991 | S. cerevisiae deletion strains, locus YOL006C, strain TOP1, active compounds read low 1.05 | S. cerevisiae deletion strains, locus YOL012C, strain htz1 0.921 | S. cerevisiae deletion strains, locus YOL147C, strain pex11, active compounds read low 1 | S. cerevisiae deletion strains, locus YOR001W, strain rrp6, active compounds read low 1.02 | S. cerevisiae deletion strains, locus YOR061W, strain CKA2, active compounds read low 1.01 | S. cerevisiae deletion strains, locus YOR069W, strain VPS5, active compounds read low 1.01 | S. cerevisiae deletion strains, locus YOR070C, strain gyp1, active compounds read low 1 | S. cerevisiae deletion strains, locus YOR080W, strain dia2, active compounds read low 1.02 | S. cerevisiae deletion strains, locus YOR083W, strain WHI5, active compounds read low 0.991 | S. cerevisiae deletion strains, locus YOR106W, strain vam3, active compounds read low 1.04 | S. cerevisiae deletion strains, locus YOR136W, strain idh2, active compounds read low 0.992 | S. cerevisiae deletion strains, locus YOR144C, strain elg1, active compounds read low 0.989 | S. cerevisiae deletion strains, locus YOR184W, strain ser1, active compounds read low 0.993 | S. cerevisiae deletion strains, locus YOR231W, strain MKK1, active compounds read low 0.986 | S. cerevisiae deletion strains, locus YOR265W, strain rbl2, active compounds read low 1.01 | S. cerevisiae deletion strains, locus YOR270C, strain vph1, active compounds read low 1.01 | S. cerevisiae deletion strains, locus YOR290C, strain snf2, active compounds read low 0.997 | S. cerevisiae deletion strains, locus YOR316C, strain cot1, active compounds read low 0.994 | S. cerevisiae deletion strains, locus YPL051W, strain arl3, active compounds read low 1.01 | S. cerevisiae deletion strains, locus YPL078C, strain atp4, active compounds read low 1.02 | S. cerevisiae deletion strains, locus YPL106C, strain sse1, active compounds read low 0.975 | S. cerevisiae deletion strains, locus YPL240C, strain hsp82, active compounds read low 1.02 | S. cerevisiae deletion strains, locus YPL256C, strain CLN2, active compounds read low 0.968 | S. cerevisiae deletion strains, locus YPR119W, strain clb2, active compounds read low 0.975 | S. cerevisiae deletion strains, locus YPR141C, strain kar3, active compounds read low 0.99 | S. cerevisiae deletion strains, locus YPR163C, strain tif3, active compounds read low 0.993 | S. cerevisiae deletion strains, locus YPR167C, strain met16, active compounds read low 0.986 | S. cerevisiae deletion strains, strain wtn01, active compounds read low 0.998 | S. cerevisiae strains, strain wild type, active compounds read low 1.01
